PubChem BioAssay (Tox21)
Inconclusive results are not listed. Calls of active or inactive are those of the source. Unless noted, calls come from the whole dose curve; as a rule, active = well fitted curve in the direction sought with a large enough effect in the repeat runs; inconclusive = weak or mixed curves; inactive = no such curve, though single readings can be large; an effect the other way counts as inactive or inconclusive.

Legend:
[1] = qHTS assay to identify small molecule antagonists of the retinoid-related orphan receptor gamma (ROR-gamma) signaling pathway - cell viability counter screen (AID 1159520); note: % is set by controls: 0 for no effect and ±100 for the full control effect; nearly all actives have a fitted effect of over 50% in size
In short: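 Tet-on ROR gamma CHO cells were given compounds for 2 hr, then doxycycline hyclate at 1 uM final, and incubated 16 hr at 37 C. Viability was measured as ATP content by CellTiter-Glo luminescence.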

[2] = target: Nuclear receptor ROR-gamma (Homo sapiens) (UniProt P51449); assay: qHTS assay to identify small molecule antagonists of the retinoid-related orphan receptor gamma (ROR-gamma) signaling pathway (AID 1159521;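 note: CHO cells with doxycycline inducible ROR-gamma driving an RORE luciferase reporter; top concentration of the series differs between compounds; % is set by controls: 0 for no effect and ±100 for the full control effect; nearly all actives have a fitted effect of over 50% in size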)
In short: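 Cells were plated, rested 4 h at 37 C, exposed to compounds for 2 h, then given 1 uM final doxycycline hyclate to induce RORγ expression. After 16 h, ONE-Glo luminescence from the ROR response element reporter was measured.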

[3] = qHTS assay to identify small molecule agonists of the AP-1 signaling pathway - cell viability counter screen (AID 1159525; calls by dose curve; note: nearly all actives have a fitted effect of over 55% in size)
In short: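 Same-well cytotoxicity counter screen of the Tox21 10K library in ME-180 cells. The readout is ATP-dependent luminescence after 5 h compound treatment. Data are normalised to DMSO and tetra n-octyl ammonium bromide controls.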

[4] = qHTS assay to identify small molecule agonists of the AP-1 signaling pathway (AID 1159526; calls by dose curve; note: % is set by controls: 0 for no effect and ±100 for the full control effect)
[5] = target: Retinoic acid receptor RXR-alpha (Homo sapiens) (UniProt P19793); assay: qHTS assay to identify small molecule agonists of the RXR signaling pathway (AID 1159527; calls by dose curve; note: % is set by controls: 0 for no effect and ±100 for the full control effect; nearly all actives have a fitted effect of over 35% in size)
In short: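 Cells plated at 2,000/well, rested 5 hr at 37 C, pin-dosed with DMSO compound solutions, incubated 16 hr, then loaded with B/G FRET substrate for 2 hr at RT before dual-emission fluorescence reading.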

[6] = qHTS assay to identify small molecule agonists of the RXR signaling pathway - cell viability counter screen (AID 1159529);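 note: HEK 293T cells carrying an RXR-alpha UAS beta-lactamase reporter; series mostly up to about 77 µM; % is set by controls: 0 for no effect and ±100 for the full control effect; nearly all actives have a fitted effect of over 50% in size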
In short: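 Steps: seed RXR-alpha-UAS-bla HEK 293T cells in assay medium containing 2% charcoal-stripped FBS; incubate 5 hr; add compounds in DMSO; incubate 16 hr at 37 C; after the bla read, add CellTiter-Glo and read luminescence at 30 min.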

[7] = qHTS assay to identify small molecule antagonists of the retinoid acid receptor (RAR) signaling pathway - cell viability counter screen (AID 1159551); note: % is set by controls: 0 for no effect and ±100 for the full control effect; nearly all actives have a fitted effect of over 35% in size
In short: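 Measured by luminescent ATP detection, viability reflects C3RL4 cells treated 6 h at 37 C with test chemicals in the presence of 1 uM (final) retinol.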

[8] = qHTS assay to identify small molecule antagonists of the retinoic acid receptor (RAR) signaling pathway (AID 1159552; note: % is set by controls: 0 for no effect and ±100 for the full control effect; nearly all actives have a fitted effect of over 50% in size)
In short: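 Retinol at 1 uM final stimulated RARE-luciferase expression in C3RL4 cells exposed to test compounds for 6 hr at 37 C. Reduced luminescence, read 30 min after detection reagent, indicated pathway antagonism.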

[9] = qHTS assay to identify small molecule antagonists of the estrogen related receptor (ERR) signaling pathway from Tox21 library - cell viability counter screen (AID 1224834); note: % is set by controls: 0 for no effect and ±100 for the full control effect; nearly all actives have a fitted effect of over 30% in size
In short: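 Seeded ERR cells were rested 6 h at 37 C/5% CO2 before compounds, positive and negative controls or DMSO were added. Incubation continued for 17.5 h, and viability was then quantified by CellTiter-Fluor fluorescence.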

[10] = target: Luciferin 4-monooxygenase (Photinus pyralis) (UniProt P08659); assay: qHTS assay to identify small molecule inhibitors of firefly luciferase (AID 1224835); note: series mostly up to about 120 µM; % is set by controls: 0 for no effect and ±100 for the full control effect; nearly all actives have a fitted effect of over 25% in size
In short: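 Biochemical qHTS: compounds run as interplate titrations against purified firefly enzyme, with D-luciferin and ATP each at its KM concentration. Light output recorded by CCD imaging.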

[11] = qHTS assay to identify small molecule agonists of the constitutive androstane receptor (CAR) signaling pathway - cell viability counter screen (AID 1224836); note: series mostly up to about 92 µM; % is set by controls: 0 for no effect and ±100 for the full control effect; nearly all actives have a fitted effect of over 45% in size
In short: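 Cells were seeded and incubated 4 hrs. Compounds were added across 15 concentrations together with PK11195 at 0.75 uM final. Plates were incubated 23 hrs at 37 C. CellTiter-Fluor was added and fluorescence measured.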

Chain of Retinoic acid receptor RXR-alpha (Homo sapiens) (P19793 whole entry, looked up): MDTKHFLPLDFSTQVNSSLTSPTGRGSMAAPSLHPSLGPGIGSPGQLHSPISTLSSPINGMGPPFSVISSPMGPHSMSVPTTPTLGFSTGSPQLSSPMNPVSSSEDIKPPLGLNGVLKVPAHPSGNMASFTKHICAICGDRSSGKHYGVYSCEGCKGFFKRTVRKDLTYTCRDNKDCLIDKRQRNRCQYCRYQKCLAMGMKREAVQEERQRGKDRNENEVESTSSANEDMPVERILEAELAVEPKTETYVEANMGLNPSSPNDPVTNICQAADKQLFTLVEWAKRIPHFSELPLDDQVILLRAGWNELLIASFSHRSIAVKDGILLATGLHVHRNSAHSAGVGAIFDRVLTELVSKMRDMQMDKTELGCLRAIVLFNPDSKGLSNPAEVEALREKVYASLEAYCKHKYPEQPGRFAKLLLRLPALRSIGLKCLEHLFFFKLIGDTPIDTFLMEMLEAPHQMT
Chain of Luciferin 4-monooxygenase (Photinus pyralis) (P08659 whole entry, looked up): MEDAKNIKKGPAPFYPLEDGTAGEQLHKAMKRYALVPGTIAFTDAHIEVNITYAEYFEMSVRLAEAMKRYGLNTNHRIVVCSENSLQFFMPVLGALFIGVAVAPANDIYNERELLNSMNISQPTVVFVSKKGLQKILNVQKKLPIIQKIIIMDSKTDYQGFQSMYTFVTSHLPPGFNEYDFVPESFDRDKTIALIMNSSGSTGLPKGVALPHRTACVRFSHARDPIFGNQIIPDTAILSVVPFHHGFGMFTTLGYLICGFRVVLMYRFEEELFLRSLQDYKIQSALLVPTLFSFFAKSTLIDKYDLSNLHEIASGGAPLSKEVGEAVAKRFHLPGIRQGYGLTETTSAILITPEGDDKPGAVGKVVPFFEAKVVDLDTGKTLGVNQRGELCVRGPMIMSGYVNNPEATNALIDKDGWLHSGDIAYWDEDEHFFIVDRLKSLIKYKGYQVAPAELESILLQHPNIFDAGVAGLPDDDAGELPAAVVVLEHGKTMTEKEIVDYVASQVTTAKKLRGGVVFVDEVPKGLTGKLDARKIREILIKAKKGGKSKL

CC[N+](CC)(CC)Cc1ccccc1
inactive: Potency [1] | Potency [2] | Potency [3] | Potency [4] | Potency [5] | Potency [6] | Potency [7] | Potency [8] | Potency [9] | Potency [10] | Potency [11]

C#CC(O)CCC (stereo not given)
inactive: Potency [1] | Potency [2] | Potency [3] | Potency [4] | Potency [5] | Potency [6] | Potency [7] | Potency [8] | Potency [9] | Potency [10] | Potency [11]

c1ccc2c(c1)CCC2
inactive: Potency [1] | Potency [2] | Potency [3] | Potency [4] | Potency [5] | Potency [6] | Potency [7] | Potency [8] | Potency [9] | Potency [10] | Potency [11]

C=CC/C=C/C/C=C/C/C=C/C
inactive: Potency [1] | Potency [2] | Potency [3] | Potency [4] | Potency [5] | Potency [6] | Potency [7] | Potency [8] | Potency [9] | Potency [10] | Potency [11]

CCCCCCS
inactive: Potency [1] | Potency [2] | Potency [3] | Potency [4] | Potency [5] | Potency [6] | Potency [7] | Potency [8] | Potency [9] | Potency [10] | Potency [11]

C/C=C/C(=O)C1=C(C)CCCC1(C)C
inactive: Potency [1] | Potency [2] | Potency [3] | Potency [4] | Potency [5] | Potency [6] | Potency [7] | Potency [8] | Potency [9] | Potency [10] | Potency [11]

CCC(C)C(=O)OC (stereo not given)
inactive: Potency [1] | Potency [2] | Potency [3] | Potency [4] | Potency [5] | Potency [6] | Potency [7] | Potency [8] | Potency [9] | Potency [10] | Potency [11]

CC1(C)COCN1
inactive: Potency [1] | Potency [2] | Potency [3] | Potency [4] | Potency [5] | Potency [7] | Potency [8] | Potency [9] | Potency [11]

CCC1CCCCC1
inactive: Potency [1] | Potency [2] | Potency [3] | Potency [4] | Potency [5] | Potency [7] | Potency [8] | Potency [9] | Potency [10] | Potency [11]

CO[Si](CCC1CCC2OC2C1)(OC)OC (stereo not given)
inactive: Potency [1] | Potency [2] | Potency [3] | Potency [4] | Potency [5] | Potency [7] | Potency [8] | Potency [9] | Potency [10] | Potency [11]

CCc1c(C(=O)O)c(=O)cnn1-c1ccc(Cl)cc1
inactive: Potency [1] | Potency [2] | Potency [3] | Potency [4] | Potency [6] | Potency [7] | Potency [8] | Potency [9] | Potency [10] | Potency [11]

Cc1cncc(C)c1
inactive: Potency [1] | Potency [2] | Potency [3] | Potency [4] | Potency [5] | Potency [7] | Potency [8] | Potency [9] | Potency [10] | Potency [11]

C=CC(=C)CC/C=C(\C)CCC=C(C)C
inactive: activity, negative = cytotoxicity [1] 3.07% [at 19 µM] | activity change, negative = inhibition [2] 0.326% [at 19 µM] | viability change, negative = cytotoxic [3] 2.62% [at 15.8 µM] | activation [4] -1.16% [at 15.8 µM] | activation [5] -18.2% [at 15.8 µM] | activity change, negative = cytotoxicity [6] -8.98% [at 15.8 µM] | activity change, negative = cytotoxicity [7] -0.128% [at 19 µM] | viability change, negative = cytotoxic [9] 0.736% [at 19 µM] | activity change, negative = inhibition [10] 0.425% [at 23.6 µM] | viability change, negative = cytotoxic [11] 4.77% [at 19 µM]

CC(=O)c1ccccc1N
inactive: Potency [1] | Potency [2] | Potency [3] | Potency [4] | Potency [6] | Potency [7] | Potency [8] | Potency [9] | Potency [10] | Potency [11]

CC1=CP(=O)(c2ccccc2)CC1 (stereo not given)
inactive: Potency [1] | Potency [2] | Potency [3] | Potency [4] | Potency [6] | Potency [7] | Potency [8] | Potency [9] | Potency [10] | Potency [11]

OCCCS
inactive: Potency [1] | Potency [2] | Potency [3] | Potency [4] | Potency [6] | Potency [7] | Potency [8] | Potency [9] | Potency [10] | Potency [11]

CN(C)CCN1CCOCC1
inactive: Potency [1] | Potency [2] | Potency [3] | Potency [4] | Potency [5] | Potency [6] | Potency [7] | Potency [8] | Potency [9] | Potency [11]

O=C[C@H](O)[C@H](O)[C@H](O)CO
inactive: Potency [1] | Potency [2] | Potency [3] | Potency [4] | Potency [5] | Potency [7] | Potency [8] | Potency [9] | Potency [11]

CC(=O)OC1CCCCC1
inactive: Potency [1] | Potency [2] | Potency [3] | Potency [4] | Potency [6] | Potency [7] | Potency [8] | Potency [9] | Potency [10] | Potency [11]

CCCC(C)CCC(C)=O (stereo not given)
inactive: Potency [1] | Potency [2] | Potency [3] | Potency [4] | Potency [5] | Potency [6] | Potency [7] | Potency [8] | Potency [9] | Potency [11]
